Residues, ends and D or L forms follow the SMILES beside them.
Assays:
Details in all cases: Compound concentration 20.0 uM
[1] = target: Tyrosine-protein kinase ABL1 (Homo sapiens) (UniProt P00519)
[2] = target: Bromodomain-containing protein 4 (Homo sapiens) (UniProt O60885)
[3] = target: Cyclin-dependent kinase 2 (Homo sapiens) (UniProt P24941)
[4] = target: Casein kinase I isoform delta (Homo sapiens) (UniProt P48730)
[5] = target: Glycogen synthase kinase-3 beta (Homo sapiens) (UniProt P49841)
Chain of Glycogen synthase kinase-3 beta (Homo sapiens) (P49841 whole entry, looked up): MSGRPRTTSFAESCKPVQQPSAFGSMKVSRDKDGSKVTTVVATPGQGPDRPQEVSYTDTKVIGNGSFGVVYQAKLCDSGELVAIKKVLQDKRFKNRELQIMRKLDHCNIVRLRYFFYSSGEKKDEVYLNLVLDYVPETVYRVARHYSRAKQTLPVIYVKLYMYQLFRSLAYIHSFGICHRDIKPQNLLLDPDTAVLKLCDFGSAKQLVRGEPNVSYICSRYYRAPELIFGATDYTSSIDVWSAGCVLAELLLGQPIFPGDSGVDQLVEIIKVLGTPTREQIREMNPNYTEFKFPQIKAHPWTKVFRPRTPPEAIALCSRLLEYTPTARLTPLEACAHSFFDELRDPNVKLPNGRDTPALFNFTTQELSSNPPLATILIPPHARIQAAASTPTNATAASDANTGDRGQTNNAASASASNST

[6] = target: Mitogen-activated protein kinase 1 (Homo sapiens) (UniProt P28482)
Chain of Mitogen-activated protein kinase 1 (Homo sapiens) (P28482 whole entry): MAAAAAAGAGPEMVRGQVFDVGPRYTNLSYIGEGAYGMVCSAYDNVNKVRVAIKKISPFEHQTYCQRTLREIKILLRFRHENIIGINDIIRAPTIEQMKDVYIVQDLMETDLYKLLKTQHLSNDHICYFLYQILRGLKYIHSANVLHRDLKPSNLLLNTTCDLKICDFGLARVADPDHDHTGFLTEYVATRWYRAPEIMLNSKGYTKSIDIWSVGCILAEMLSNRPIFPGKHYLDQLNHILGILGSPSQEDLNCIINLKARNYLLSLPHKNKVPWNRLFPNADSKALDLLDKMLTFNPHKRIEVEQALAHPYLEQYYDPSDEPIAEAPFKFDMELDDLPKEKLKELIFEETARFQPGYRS

[7] = target: T1, Aurora kinase A (Homo sapiens) (UniProt O14965)
T1 sequence (whole entry): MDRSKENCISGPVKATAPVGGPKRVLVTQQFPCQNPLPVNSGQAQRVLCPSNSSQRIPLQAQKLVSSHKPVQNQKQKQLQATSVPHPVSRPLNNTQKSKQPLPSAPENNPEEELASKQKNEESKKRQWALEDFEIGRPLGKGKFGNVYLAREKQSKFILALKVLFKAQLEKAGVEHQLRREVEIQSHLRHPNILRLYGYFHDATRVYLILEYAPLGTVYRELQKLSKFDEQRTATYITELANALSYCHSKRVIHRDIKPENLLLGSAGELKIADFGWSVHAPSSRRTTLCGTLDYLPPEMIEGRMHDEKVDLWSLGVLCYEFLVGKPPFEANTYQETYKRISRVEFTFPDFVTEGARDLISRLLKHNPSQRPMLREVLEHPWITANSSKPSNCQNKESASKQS

[8] = target: T2, Transcription intermediary factor 1-alpha (Homo sapiens) (UniProt O15164)
T2 sequence (whole entry): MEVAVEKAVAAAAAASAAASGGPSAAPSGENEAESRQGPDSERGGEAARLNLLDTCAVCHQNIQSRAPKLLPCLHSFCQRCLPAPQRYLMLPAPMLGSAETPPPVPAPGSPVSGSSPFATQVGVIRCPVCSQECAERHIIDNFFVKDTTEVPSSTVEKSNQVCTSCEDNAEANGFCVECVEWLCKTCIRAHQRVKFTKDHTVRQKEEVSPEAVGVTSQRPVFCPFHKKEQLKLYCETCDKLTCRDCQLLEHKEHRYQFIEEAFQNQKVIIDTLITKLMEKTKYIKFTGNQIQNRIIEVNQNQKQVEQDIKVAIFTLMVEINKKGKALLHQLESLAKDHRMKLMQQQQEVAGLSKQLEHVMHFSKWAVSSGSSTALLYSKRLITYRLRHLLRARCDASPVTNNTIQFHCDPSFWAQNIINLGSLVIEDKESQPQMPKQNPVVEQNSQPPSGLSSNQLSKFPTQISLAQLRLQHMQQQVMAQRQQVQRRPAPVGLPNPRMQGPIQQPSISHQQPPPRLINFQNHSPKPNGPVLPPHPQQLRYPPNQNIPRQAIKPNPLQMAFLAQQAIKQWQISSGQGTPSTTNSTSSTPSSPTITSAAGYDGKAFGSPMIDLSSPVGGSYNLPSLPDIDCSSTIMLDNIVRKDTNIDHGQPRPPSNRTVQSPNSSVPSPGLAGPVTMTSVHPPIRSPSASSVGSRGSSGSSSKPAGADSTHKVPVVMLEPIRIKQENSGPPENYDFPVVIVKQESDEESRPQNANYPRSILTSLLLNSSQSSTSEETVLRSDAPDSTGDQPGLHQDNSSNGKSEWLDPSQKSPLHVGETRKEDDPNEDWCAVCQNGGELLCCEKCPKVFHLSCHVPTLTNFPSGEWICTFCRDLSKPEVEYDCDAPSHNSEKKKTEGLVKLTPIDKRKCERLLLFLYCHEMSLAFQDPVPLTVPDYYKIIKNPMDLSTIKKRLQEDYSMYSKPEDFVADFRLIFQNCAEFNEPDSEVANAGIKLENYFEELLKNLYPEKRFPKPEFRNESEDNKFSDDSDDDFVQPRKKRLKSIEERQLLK

Chain of Casein kinase I isoform delta (Homo sapiens) (P48730 whole entry, looked up, canonical isoform): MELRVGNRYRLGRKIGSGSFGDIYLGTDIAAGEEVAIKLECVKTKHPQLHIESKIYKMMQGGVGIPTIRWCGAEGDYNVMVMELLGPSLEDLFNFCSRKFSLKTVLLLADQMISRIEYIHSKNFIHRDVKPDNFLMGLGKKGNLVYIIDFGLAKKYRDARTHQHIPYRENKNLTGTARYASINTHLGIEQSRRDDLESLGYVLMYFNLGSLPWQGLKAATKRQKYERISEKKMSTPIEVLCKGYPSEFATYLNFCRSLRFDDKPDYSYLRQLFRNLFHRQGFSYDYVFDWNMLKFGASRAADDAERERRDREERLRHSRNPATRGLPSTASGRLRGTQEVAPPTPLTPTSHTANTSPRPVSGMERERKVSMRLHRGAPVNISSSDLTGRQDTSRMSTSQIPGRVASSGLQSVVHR
Chain of Tyrosine-protein kinase ABL1 (Homo sapiens) (P00519 whole entry): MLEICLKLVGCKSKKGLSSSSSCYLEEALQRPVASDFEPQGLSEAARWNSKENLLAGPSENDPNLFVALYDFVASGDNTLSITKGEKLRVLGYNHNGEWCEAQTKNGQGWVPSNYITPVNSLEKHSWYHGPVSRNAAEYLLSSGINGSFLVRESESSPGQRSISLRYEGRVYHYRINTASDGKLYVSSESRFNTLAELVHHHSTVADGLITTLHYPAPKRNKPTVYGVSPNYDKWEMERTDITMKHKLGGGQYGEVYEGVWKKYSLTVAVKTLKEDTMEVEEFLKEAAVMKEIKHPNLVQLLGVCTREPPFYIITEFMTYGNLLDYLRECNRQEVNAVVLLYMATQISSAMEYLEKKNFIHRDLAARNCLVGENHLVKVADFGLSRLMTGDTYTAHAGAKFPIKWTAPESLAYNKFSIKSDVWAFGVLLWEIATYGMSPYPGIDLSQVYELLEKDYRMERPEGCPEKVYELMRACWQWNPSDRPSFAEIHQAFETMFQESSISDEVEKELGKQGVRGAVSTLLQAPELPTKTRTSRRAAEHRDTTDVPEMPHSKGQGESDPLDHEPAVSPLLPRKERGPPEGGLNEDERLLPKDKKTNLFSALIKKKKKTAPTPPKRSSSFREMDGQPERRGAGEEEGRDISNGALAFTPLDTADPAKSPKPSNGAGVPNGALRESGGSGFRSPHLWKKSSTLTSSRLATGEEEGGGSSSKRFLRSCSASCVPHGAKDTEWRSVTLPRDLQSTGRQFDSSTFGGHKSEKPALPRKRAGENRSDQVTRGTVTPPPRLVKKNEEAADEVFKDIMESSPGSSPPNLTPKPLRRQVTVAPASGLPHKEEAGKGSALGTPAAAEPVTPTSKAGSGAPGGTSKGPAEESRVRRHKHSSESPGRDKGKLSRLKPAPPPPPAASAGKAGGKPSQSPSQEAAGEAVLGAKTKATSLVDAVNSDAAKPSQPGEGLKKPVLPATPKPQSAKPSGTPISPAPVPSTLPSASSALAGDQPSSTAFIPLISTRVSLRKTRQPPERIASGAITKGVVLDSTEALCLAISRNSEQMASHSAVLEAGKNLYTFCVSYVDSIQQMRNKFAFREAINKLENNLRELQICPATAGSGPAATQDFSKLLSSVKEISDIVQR

Row | SMILES | ΔTm [1] [°C] | ΔTm [2] [°C] | ΔTm [3] [°C] | ΔTm [4] [°C] | ΔTm [5] [°C] | ΔTm [6] [°C] | ΔTm [7] [°C] | ΔTm [8] [°C]
1 | CCS(=O)(=O)N1CC(CC#N)(n2cc(-c3ncnc4[nH]ccc34)cn2)C1 | 2.37 | -1.2 | 0.85 | 1.28 | 3.43 | 0.18 | 5.08 | -0.73
2 | CNC(=O)c1cnc(N2CCC[C@H](N)C2)nc1Nc1cc(C(C)C)nc(C(C)C)c1 | 0.5 | -1.65 | 0.07 | 1.75 | -0.33 | 0.06 | -0.12 | -1
3 | NCCOCCOCCNC(=O)Cc1ccc(Nc2nc(NCc3ccc(F)cc3)nc(NCC3CCCCC3)n2)cc1 | 0.61 | -3.77 | 0.63 | 0.54 | 0 | 0.37 | -2.14 | -0.27
4 | CC(=O)N[C@@H](CC(=O)O)C(=O)N[C@@H](CCC(=O)O)C(=O)N[C@H](C(=O)N[C@H](C=O)CC(=O)O)C(C)C | -0.28 | -1.5 | -0.58 | -0.17 | -0.28 | -0.74 | -1.77 | -1.09
5 | CN(C)CCCN(CC[C@H](N)C(=O)O)C[C@H]1O[C@@H](n2cnc3c(N)ncnc32)[C@H](O)[C@@H]1O | 0.32 | -2.2 | -0.1 | 0.02 | -1.16 | 0.04 | -0.74 | -1.49
6 | CN(C(=O)CCCOc1ccc2[nH]c(=O)ccc2c1)C1CCCCC1 | 0.63 | -1.68 | 0.09 | -0.15 | 0.07 | 0.58 | -2.27 | -2.36
7 | Cc1c(CN2CCC(Nc3ncnc4sc(CC(F)(F)F)cc34)CC2)ccc2c1cc(C#N)n2Cc1cn[nH]c1 | 0.97 | -1.35 | -0.07 | 1.61 | 0.28 | -7.35 | -1.51 | 0.6
8 | CNC(=O)Cn1cc(-c2ccc3c(c2)[C@H](F)C[C@]32NC(=O)N(CC(=O)N(Cc3ccc(F)cc3)[C@@H](C)C(F)(F)F)C2=O)cn1 | 0.95 | -4.22 | 1.31 | 0.73 | 1.28 | -6.46 | -1.03 | -1.4
9 | COc1cc(-c2cn(C)c(=O)c3cnccc23)cc(OC)c1CN(C)CC(=O)NCCOCCOCCNc1cccc2c1C(=O)N(C1CCC(=O)NC1=O)C2=O (stereo unspecified) | 0.07 | -1.54 | 0.21 | 0.06 | 0.14 | -0.38 | -1.03 | -0.75
10 | Cc1cc(/N=N/c2ccc(S(=O)(=O)NC3CCCC3)cc2)c(N)cc1O | 0.4 | 7.29 | 4.93 | 1.1 | 4.28 | 2.73 | 0.42 | 2.48
11 | N[C@H](C(=O)O)[C@H](OCc1cccc(NC(=O)c2ccc(C(F)(F)F)cc2)c1)C(=O)O | 0.24 | -3.61 | -0.09 | -0.32 | -0.8 | 0.12 | -2.5 | 0.13
12 | NC(=O)[C@H]1CCCCc2c1[nH]c1ccc(Cl)cc21 | 1.15 | -1.22 | 0.22 | 0.38 | 0.6 | -0.5 | 1.7 | 0.16
13 | C[C@@H]1CN(c2ncc(Cl)c(Nc3ccc4c(c3)n(CCC(C)(C)O)c(=O)n4C)n2)C[C@H](C)C1(F)F | -0.67 | 0.35 | 1.82 | -0.69 | 4.11 | -8.12 | 4 | 2.58
14 | O=C1C(=O)N(Cc2ccccc2)c2ccc(S(=O)(=O)N3CCC[C@H]3COc3ccc(C(F)(F)F)cc3)cc21 | -0.46 | -4.2 | -0.42 | 0.54 | -0.32 | -0.63 | -1.82 | -1.21
15 | CNC(=O)O[C@H]1COc2ccc(N3CCN(C4COC4)CC3)cc2[C@@H]1NC(=O)c1ccc(F)cc1 | 0.28 | -1.16 | -0.66 | 0.03 | -0.56 | -1.19 | -1.61 | -0.51
16 | CC(=O)N[C@@H](CC(C)C)C(=O)N[C@@H](CCC(=O)O)C(=O)N[C@@H](Cc1cnc[nH]1)C(=O)N[C@H](C=O)CC(=O)O (Ac-LEHD-aldehyde) | 0.07 | -2.66 | 0.05 | 0.09 | -0.79 | -0.4 | -1.34 | -0.81
17 | Nc1ccccc1NC(=O)c1ccc(CNC(=O)OCc2cccnc2)cc1 | 0.63 | -1.69 | 0.81 | 0.33 | -0.75 | 0.21 | 0.05 | -1.42
18 | FC(F)(F)Cn1cc(-c2ccncc2)c(-c2ccc(OCc3ccc4ccccc4n3)cc2)n1 | 1.54 | -3.29 | 0.14 | 1.23 | -1.19 | 0.65 | 0.56 | -0.98
19 | CC(C)[C@H](NC(=O)OCc1ccccc1)C(=O)NC(CC(=O)O)C(=O)CF (stereo partly specified) | -0.18 | -3.41 | -0.73 | 0.1 | 0.35 | -0.08 | -2.03 | -1.64
20 | CS(=O)(=O)N1CCN(C(=O)c2cnc3ccc(F)cc3c2N2CCC(C#N)(c3ccccc3)CC2)CC1 | 0.43 | -2.17 | -0.17 | 0.48 | 0.47 | -0.62 | -0.82 | 0
21 | COCCOc1cc(CC2CCN(CCc3ccc4c(c3)C(=O)CCO4)CC2)ccc1Br | 0.83 | -2.23 | 0.15 | -0.07 | -0.17 | 0.56 | -2.41 | -0.98
22 | CCc1c(C)nc(-c2ccc(Cl)s2)nc1Nc1ccc(CC(=O)O)cc1 | 0.97 | -2.77 | 0.44 | -0.04 | 0 | 0.51 | -0.9 | 1.46
